For assay [1], the system named is Vero E6 infected with SARS-CoV-2. Briefly: morphology score (similarity to uninfected cells); higher = more like uninfected cells. To be noted: 24 h.
For assay [2] the test system is unchanged. Briefly: SARS-CoV-2 infection rate relative to infected DMSO; higher = more infection, active = 60 or less. Particulars: 24 h.

Our source for the morphology score and SARS-CoV-2 infection rate values is the supplement of paper PMC13380429.

As to `CC(C)c1cc(-c2ccc(F)c3ccccc23)nc(N)n1` (10 µM), the morphology score in assay [1] came out at 0.153. Moreover, the SARS-CoV-2 infection rate in assay [2] was 108% (inactive).
The corresponding values for `NC1=NC(=O)N([C@H]2C[C@H](O)[C@@H](CO)O2)CN1` (10 µM) are 0.0264 and 106% (inactive).
The corresponding values for `Cc1c(NC(=O)c2cccnc2)c(=O)n(-c2ccccc2)n1C` [nifenazone] (10 µM) are 0.0329 and 102% (inactive).
The matching figures for `COc1ccc(C2=N[C@@H](c3ccc(Cl)cc3)[C@@H](c3ccc(Cl)cc3)N2C(=O)N2CCNC(=O)C2)c(OC(C)C)c1` [nutlin-3] (0.833333 µM): 0.101 and 117% (inactive).
In turn, `OC[C@H]1O[C@H](O[C@H]2[C@H](O)[C@@H](O)[C@H](O)O[C@@H]2CO)[C@H](O)[C@@H](O)[C@@H]1O` [D-(+)-maltose] (10 µM) yielded a morphology score in assay [1] of 0.129. In addition, in assay [2], the SARS-CoV-2 infection rate was 86% (inactive).
The matching figures for `Cc1oc(=O)oc1CN1CCN(c2cc3c(cc2F)c(=O)c(C(=O)O)c2n3C(C)S2)CC1` (stereo unspecified) [prulifloxacin] (10 µM): 0.197 and 97% (inactive).
The matching figures for `CCc1c(C(=O)C(N)=O)c2c(OCC(=O)O)cccc2n1Cc1ccccc1` [varespladib] (10 µM): 0.0669 and 108% (inactive).
The corresponding values for `CC(=O)O[C@]1(C(C)=O)CC[C@H]2[C@@H]3C=C(C)C4=CC(=O)CC[C@@H]4[C@H]3CC[C@@]21C` [nomegestrol-acetate] (10 µM) are 0.147 and 95% (inactive).
Consider `CON(C)C(=O)N1N=C(c2cc(F)ccc2F)S[C@@]1(CCCN)c1ccccc1` [filanesib] (0.833333 µM), for which the morphology score in assay [1] is -0.306. Further, the SARS-CoV-2 infection rate in assay [2] was 99% (inactive).
The matching figures for `CCCCCCCCCCCCCC(=O)[O-].CCCCCCCCCCCCCC(=O)[O-].N[C@@H]1CCCC[C@H]1N.[Pt+2]` [miriplatin] (10 µM): 0.0834 and 114% (inactive).
The matching figures for `Nc1ccn([C@H]2CC[C@@H](CO)O2)c(=O)n1` [zalcitabine] (10 µM): 0.0931 and 104% (inactive).
The corresponding values for `CC1(C)C(=O)N(CCN2CCC(C(=O)c3ccc(F)cc3)CC2)c2ccccc21` (10 µM) are -0.158 and 110% (inactive).
In the case of `Nc1ccn([C@H]2CO[C@@H](CO)S2)c(=O)n1` [apricitabine] (10 µM), the morphology score in assay [1] amounted to 0.071. In addition, the SARS-CoV-2 infection rate in assay [2] was 108% (inactive).
In assay [1], `CCOC(=O)OC(C)OC(=O)[C@@H]1N2C(=O)[C@@H](NC(=O)[C@H](N)c3ccccc3)[C@H]2SC1(C)C` (stereo partly specified) [bacampicillin] (10 µM) returned a morphology score of -0.0144. In addition, the SARS-CoV-2 infection rate in assay [2] was 114% (inactive).
The corresponding values for `CC[C@H](C)[C@H](N)C1=N[C@H](C(=O)N[C@@H](CC(C)C)C(=O)N[C@H](CCC(=O)O)C(=O)N[C@H](C(=O)N[C@H]2CCCCNC(=O)[C@H](CC(N)=O)NC(=O)[C@@H](CC(=O)O)NC(=O)[C@H](Cc3cnc[nH]3)NC(=O)[C@@H](Cc3ccccc3)NC(=O)[C@H]([C@@H](C)CC)NC(=O)[C@@H](CCCN)NC2=O)[C@@H](C)CC)CS1` [bacitracin] (10 µM) are -0.109 and 112% (inactive).
The matching figures for `O=C(O)/C=C/c1ccc(-c2ccc(O)c(C34CC5CC(CC(C5)C3)C4)c2)cc1` [adarotene] (10 µM): 0.00299 and 100% (inactive).
The matching figures for `COc1cccc(CN(C(=O)CC(C)(C)C)[C@H]2C[C@@H](C(=O)N3CCNCC3)N(Cc3ccc4c(c3)OCO4)C2)c1` (10 µM): 0.0543 and 102% (inactive).
In assay [1], `CCCc1nc(C(C)(C)O)c(C(=O)O)n1Cc1ccc(-c2ccccc2-c2nnn[nH]2)cc1` [olmesartan] (10 µM) had a morphology score of 0.0191. Besides, in assay [2], the SARS-CoV-2 infection rate was 102% (inactive).
The corresponding values for `O=C(O)C1=C[C@@H](O)[C@@H](O)[C@H](O)C1` [shikimic-acid] (10 µM) are 0.0235 and 108% (inactive).
The matching figures for `CC(C)(C)NCC(O)c1cc(Br)no1` (stereo unspecified) [broxaterol] (10 µM): -0.00593 and 112% (inactive).
The matching figures for `CC(C)n1nc(C#Cc2ccccc2)c2c(N)ncnc21` (10 µM): 0.471 and 69.5% (inactive).
Regarding `CN(C)Cc1cccc(N/C(=C2\C(=O)Nc3cc(C(N)=O)ccc32)c2ccccc2)c1` (10 µM), in assay [1], the morphology score is -0.132. Moreover, the SARS-CoV-2 infection rate in assay [2] was 120% (inactive).
Take `CS[C@H]1SC[C@H]2C(=O)N(C)[C@@H](C(C)C)C(=O)OC[C@@H](NC(=O)c3cnc4ccccc4n3)C(=O)N[C@@H](C)C(=O)N(C)[C@@H]1C(=O)N(C)[C@@H](C(C)C)C(=O)OC[C@@H](NC(=O)c1cnc3ccccc3n1)C(=O)N[C@@H](C)C(=O)N2C` [echinomycin] (0.833333 µM): the morphology score in assay [1] was -0.0512. Besides, the SARS-CoV-2 infection rate in assay [2] was 96% (inactive).
The matching figures for `N=C(N)c1ccc(N2CCN(C3CCN(CC(=O)O)CC3)CC2)cc1` (10 µM): -0.0825 and 106% (inactive).
The corresponding values for `Nc1nc2cc(-c3ccc4ncc(C(=O)N5CCOCC5)n4c3)ccc2o1` (10 µM) are 0.241 and 92% (inactive).
The matching figures for `N#Cc1ccncn1` [4-pyrimidinecarbonitrile] (10 µM): 0.0783 and 97% (inactive).
`COc1cc(Nc2nc3ccccc3nc2NS(=O)(=O)c2ccc(NC(=O)c3ccc(C)c(OC)c3)cc2)cc(OC)c1` (10 µM) displayed a morphology score in assay [1] of 0.0476. The SARS-CoV-2 infection rate in assay [2] is 119% (inactive).
The corresponding values for `C[C@@H]1NC(C)(C)CO[C@@]1(O)c1cccc(Cl)c1` [radafaxine] (10 µM) are -0.0433 and 110% (inactive).
